Compound activity from PubChem.
FBA Mtb inh – Mtb FBA enzyme inhibitors, primary screen, biochemical, fluorescence, strain H37Rv; inhibition, % at 1 µM; Fructose-bisphosphate aldolase (Mycobacterium tuberculosis (strain ATCC 25618 / H37Rv)), …; purified M. tuberculosis FBA, fluorescence read-out; 360,000 compounds, 2.3% hits; in the data active means inhibition above about 27%;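 further: 0% = vehicle and 100% = reference inhibitor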
Target sequence (P9WQA3 whole entry, looked up): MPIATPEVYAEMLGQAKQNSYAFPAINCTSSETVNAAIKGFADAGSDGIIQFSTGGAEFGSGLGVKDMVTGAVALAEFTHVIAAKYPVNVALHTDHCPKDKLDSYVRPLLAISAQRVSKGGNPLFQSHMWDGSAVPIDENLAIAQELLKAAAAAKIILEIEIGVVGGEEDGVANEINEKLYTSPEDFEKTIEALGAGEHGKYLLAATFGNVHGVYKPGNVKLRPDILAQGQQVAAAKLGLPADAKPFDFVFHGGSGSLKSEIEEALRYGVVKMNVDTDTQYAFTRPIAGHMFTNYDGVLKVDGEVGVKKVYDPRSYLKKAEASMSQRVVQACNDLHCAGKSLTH
GDH-TPI inh – GDH-TPI coupling enzyme inhibitors, primary screen, artefact control for M. tuberculosis FBA inhibitor project, biochemical, absorbance, full deck; GDH-TPI coupled enzyme counterscreen, NADH absorbance; inhibition, % at 4.8 µM; 360,000 compounds, 1.2% hits; AID 588335, 2011; in the data active means inhibition above about 30%;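 further: 0% = DMSO wells and 100% = wells lacking the enzyme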
UGM FP inh – M. tuberculosis UGM enzyme inhibitors, primary screen, biochemical, fluorescence polarization, single point; inhibition, % at 10 µM; AID 504406, 2011; 320,000 compounds, 0.06% hits; purified UGM, fluorescence polarization probe displacement; in the data active means inhibition above about 10%, passing the limit was not always enough
Rv3671c protease – Rv3671c serine protease inhibitors, primary screen, biochemical, fluorescence polarization, M. tuberculosis H37Rv. P9WHR9. inhibition, % at 5.96 µM. 320,000 compounds, 0.048% hits. AID 2606, 2010; in the data active means inhibition above about 38%;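 further: extracellular domain of Rv3671c used as enzyme; 0% = enzyme with DMSO and 100% = no enzyme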
* = called active by the depositor; / = no result given; + = active, no number. A selection: hits, their analogues and other compounds. The true share with any hit is near 3.5%.

SMILES	FBA Mtb inh	GDH-TPI inh	UGM FP inh	Rv3671c protease
CCN(Cc1ccccc1)c1ccc(/C=N/N=C(N)N)cc1	16.0	23.6	1.1	8.8
CC(OC(=O)CC1CCCC1)C(=O)Nc1ccc(S(N)(=O)=O)cc1 (stereo unspecified)	-1.3	4.2	0.5	3.1
C=CCNC(=O)c1c(N)n(-c2cccc(S(N)(=O)=O)c2)c2nc3ccccc3nc12	115.9*	16.9	-0.8	-9.7
Cc1ccc2c(c1)COc1c3ccc(C(=O)N4CCCCC4)cc3nn1-2	3.9	15.9	-0.1	-0.7
C#CCOc1ccccc1CNC1CCN(Cc2ccccc2)CC1	-2.4	-2.9	0.0	3.6
COc1ccc(/C=N\n2nnc3ccccc32)cc1	7.8	50.6*	0.1	-6.8
O=C(Nc1nc2ccccc2n1CCOc1ccccc1)c1ccco1	2.9	34.0*	-1.4	2.3
NC(=O)COc1ccc(NS(=O)(=O)Cc2ccccc2)cc1	1.0	3.2	-0.2	0.9
Cc1c(C)c2ccc(OCC(=O)Nc3nccs3)cc2oc1=O	65.4*	16.7	-1.1	-5.6
O=S(=O)(c1cccc2nsnc12)N1CCCCC1	4.0	13.6	-2.0	2.7
Fc1ccc(Cn2ccc(-c3cnc(-c4ccccc4)s3)n2)cc1	141.9*	12.2	-1.1	-8.0
COCCn1c(N)c(S(=O)(=O)c2cccs2)c2nc3ccccc3nc21	+	25.5	3.0	-137.6
COC(=O)[C@@]12CCCN1[C@H](c1ccc(-c3ccccc3)cc1)[C@@H]1C(=O)N(C)C(=O)[C@@H]12	1.1	-0.9	2.2	-9.2
COC(=O)c1c(N)n(-c2ccc(NC(C)=O)cc2)c2nc3ccccc3nc12	108.9*	18.9	-0.6	-6.8
CCn1cc(/C=C(\NC(=O)c2ccc(OC)c(OC)c2)C(=O)NCCCN2CCOCC2)c2ccccc21	3.4	40.9*	/	/
O=C(O)c1ccc(N/N=C/c2ccc(OC(=O)c3ccccc3Cl)cc2)cc1	-0.8	40.7*	-1.0	16.0
O=C1CS/C(=C/C(=O)c2cccc(Cl)c2)N1	2.0	17.2	1.2	4.3
Cc1ccc(Nc2nc(-c3cccnc3)cs2)cc1Cl	-3.7	8.6	-0.1	2.3
CCC1(C)Cc2ccccc2-c2nc(NN)[nH]c(=O)c21 (stereo unspecified)	24.8	16.0	-0.8	-2.9
COc1cccc(/C(O)=C2/C(=O)C(=O)N(CCN3CCOCC3)C2c2cccnc2)c1 (stereo unspecified)	-3.4	11.2	1.6	-1.8
CC(NC(=O)COC(=O)c1ccc[nH]c1=O)c1ccccc1 (stereo unspecified)	-0.7	7.9	-0.6	2.3
O=C(CCCSc1nc(-c2ccco2)cc(C(F)(F)F)n1)NCc1cccs1	-3.7	10.4	0.8	-1.8
Cc1c(C)c2ccc(OCC(=O)N[C@@H](Cc3c[nH]c4ccccc34)C(=O)O)cc2oc1=O	9.7	27.4	1.2	-3.8
Cc1ccccc1NC(=O)NC1CCS(=O)(=O)C1 (stereo unspecified)	-0.7	-3.0	-0.7	4.0
O=C(NCc1ccccc1)c1cc(C2CCCCN2S(=O)(=O)c2cccs2)on1 (stereo unspecified)	-3.7	7.3	/	/
SMILES	FBA Mtb inh	GDH-TPI inh	UGM FP inh	Rv3671c protease
Cn1c(=O)c2[nH]c(NN=Cc3ccc(Br)cc3)nc2n(C)c1=O	-1.8	28.1	/	/
CC1=C(O)C(=O)C(C2=C(O)C(=O)C(C)=C(O)C2=O)=C(O)C1=O	4.3	49.0*	/	/
COc1ccc(F)c(CN2CCC(n3nccc3NC(=O)C3CCOC3)CC2)c1 (stereo unspecified)	0.1	2.4	0.2	-8.0
CN(C)S(=O)(=O)c1ccc(-c2csc(N/N=C/c3ccco3)n2)cc1	-3.0	32.9*	0.6	1.6
CN(C)CCCNc1nc(N)c([N+](=O)[O-])c(NCc2ccccc2)n1	0.9	41.0*	-1.4	/
Cc1cccn2c(=O)c3cc(C(=O)NCc4ccco4)c(=N)n(C4CCCCC4)c3nc12	84.9*	1.1	-2.3	2.7
COCCNC(=O)C1CCCN(C(=O)c2sc(-c3ccccc3)nc2C)CC1 (stereo unspecified)	-2.2	10.2	/	/
Cc1ccc(C)c(-n2c3nc(=O)[nH]c(=O)c-3cc3cc([N+](=O)[O-])ccc32)c1	-0.4	24.7	-3.3	30.3
Cc1cc(C)nc(NC(=O)/C=C/c2ccccc2Cl)c1	2.4	7.7	0.5	-5.8
O=c1c2ccccc2nc(/C=C/c2ccc3c(c2)OCO3)n1CCCO	-1.7	12.6	/	/
COC(=O)c1ccc(CNC(=O)c2ccc3c(c2)S(=O)(=O)N=C2CCCCCN23)cc1	-0.4	-0.3	2.1	-1.6
CCn1c(N)c(C(N)=O)sc1=S	-1.1	12.5	-1.6	3.0
COc1cc(NC(=O)COc2ccccc2Cl)ccc1NC(=O)c1cccs1	-1.4	11.8	-0.1	-10.7
CCN(C(=O)COC(=O)COc1ccc(Cl)c(C)c1)C1CCS(=O)(=O)C1 (stereo unspecified)	-1.5	-7.0	-0.2	-0.3
Cc1ccc(/C=C2/SC(=S)N(c3ccc(S(=O)(=O)Nc4nccs4)cc3)C2=O)cc1	1.7	39.3*	4.1	3.3
O=S(=O)(Cc1nnnn1-c1ccccc1)c1ccc(Cl)cc1	-2.5	-3.9	-0.2	0.6
C[n+]1ccccc1/C=C/c1ccc(F)c(F)c1	-0.6	35.3*	0.9	5.9
COc1cc(/C=N\N=C2/SC(CC(=O)O)C(=O)N2c2ccc(O)cc2)ccc1O (stereo unspecified)	1.2	32.0*	3.0	-6.4
Cc1cc(C(=O)N/N=C/c2cccc(Cl)c2Cl)no1	-1.8	4.9	-0.5	-2.1
O=C(Nc1cccc(C(=O)O)c1)/C(=C\C=C\c1ccccc1)NC(=O)c1ccccc1	-7.3	33.0*	1.4	-0.3
COc1ccc(/C=C/C(=O)O/N=C(\N)c2ccccc2)cc1OC	6.0	39.6*	0.3	-6.3
COc1ccc(/C=C2/SC(=O)N(CCC(=O)Nc3ccc(S(=O)(=O)Nc4nccs4)cc3)C2=O)cc1	-5.9	33.8*	-0.6	-227.2
Cc1ccc(S(=O)(=O)NC(=O)C2(C)CCN2C(=O)C2CC2)cc1 (stereo unspecified)	3.0	6.2	/	/
O=C(Nc1ccccc1F)C(=Cc1sc(N2CCOCC2)nc1-c1ccccc1)C(=O)Nc1ccccc1F	-2.3	11.7	11.6*	-1.0
Cc1c(C)c2c(OCC(=O)NCC(=O)NCC(=O)O)cc3c(c2oc1=O)CCC(C)(C)O3	+	11.6	-1.1	-5.3
CC(=O)Nc1ccc(C2=NN(c3ccccc3)C(c3cccs3)C2)cc1 (stereo unspecified)	189.1*	7.3	-2.4	12.4
COc1cc(CCC(=O)OCC(=O)Nc2ccc(F)c(F)c2)cc(OC)c1OC	1.5	-1.5	0.4	5.3
CCn1c(=O)c2cc(C(=O)NCCC(C)C)sc2c2ccccc21	8.1	6.3	-3.9	-4.0
Cc1c(C)c2c(OCC(=O)Nc3ccc(CCO)cc3)cc3c(c2oc1=O)CCC(C)(C)O3	+	23.5	-0.4	-55.5
